Compounds without any hit were thinned out: in the full panel of roughly 83,000, 20% have a hit.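 Interpretation: 100, growth as untreated; towards 0, rising growth inhibition; 0, no net growth; 0 to -100, cell death. Compounds scoring below 10 were considered active.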 Unmarked numbers belong to inactive results. The source made the active and inactive calls.
System: SW-620 colon
Assay: NCI-60 one-dose screen, 48 h (100 = growth as untreated, 0 = no growth, -100 = all killed)
Conditions: 10 µM unless noted
Procedure: Growth inhibition of the SW-620 human tumor cell line is measured as a screen for anti-cancer activity. Cells are grown in 96 well plates and exposed to the test compound for 48 hours. Compounds are tested at a single concentration, which is 10^-5 M for most compounds. The reported endpoint is percent growth (GI% or GIPRCNT), where numbers from 0 - 100% represent growth inhibition, and numbers from -100% - 0 represent cell death. For example, a value of 40 represents 60% growth inhibition. A value of 0 means no net growth occurred over the course of the experiment. A value of -40 indicates 40% of cells at the beginning of the experiment died by the end of the experiment. A value of -100 means all cells are dead at the end of the experiment.
NCI-60 Human Tumor Cell Lines Screen was performed using the standard one-dose NCI protocol, which is described in more detail at https://dtp.cancer.gov/discovery_development/nci-60/default.htm.
Compounds with GIPRCNT values below 10 were considered active. Activity score was based on GIPRCNT using the following formula: […]
Score is 0 for GIPRCNT values of 100 or above, 50 for GIPRCNT values of 0, and 100 for GIPRCNT values of -100.

Compared with `NS(=O)(=O)c1ccc(CCN2C(=O)/C(=C\c3ccc(Cl)cc3)C=C2c2ccc(Oc3ccccc3)cc2)cc1`, `CCOC(=O)CSc1nnc(-c2cc3c([nH]c4ccccc43)c(-c3cccc(O)c3)n2)n1-c1ccc(C)cc1` is lower in growth: 83% for the first, 67.1% for the second.

First: COc1ccc(OCC(O)CN2CCN(c3ccc(Cl)cc3)CC2)cc1 (stereo not given)
Second: CCCC(=O)Oc1ccc(/C(=C(\C)c2ccc(OC)cc2)c2ccc(OCCN3CCCCC3)cc2)cc1
The growth of the first is higher: 101% for the first, 87.5% for the second.

Going from `CCCCCCCCCCCC(=O)OCCNC(=O)C[n+]1ccccc1` to `C[C@H]1C=C(C[C@@H](O)CCCCCCCCCC[C@@H](O)[C@H]2CCC(=O)O2)C(=O)O1`, the growth falls from 116% to 99.9%.

First: Cc1ccc2nc(-c3ccc(-n4on4-c4ccc(/C=C/c5ccc(-n6on6-c6ccc(-c7nc8ccc(C)cc8s7)cc6)cc5S(=O)(=O)O)c(S(=O)(=O)O)c4)cc3)sc2c1
Second: O=C(Nc1ccc(-n2cc(-c3ccncc3)c(-c3ccc(O)c(Cl)c3)n2)cc1)c1ccc(Cl)c(C(F)(F)F)c1
The growth of the first is higher: 117% for the first, 26.7% for the second.

Compared with `Nc1ccc(S(=O)(=O)Nc2cc(I)cc(I)c2)cc1`, `O=C(Nc1cccc([N+](=O)[O-])c1)Nc1cccc([N+](=O)[O-])c1` is lower in growth: 119% for the first, 45.4% for the second.

Going from `N#Cc1c(N)nc(Cl)c(C#N)c1C(=O)c1ccccc1` to `N#CC1=C(N)Oc2c(ccc3ccccc23)C1c1cc(=O)oc2ccc(Cl)cc12` (stereo not given), the growth falls from 43.3% to 29.6%.

First: Nc1nccc2c1ccn2-c1cccc(NC(=O)c2ccc(N3CCOCC3)c(C(F)(F)F)c2)c1
Second: Nc1nccc2c1ccn2-c1ccc(NC(=O)Nc2cccc(C(F)(F)F)c2)cc1
The growth of the first is lower: 25.5% for the first, 103% for the second.

Compared with `O=C(Nc1ccc(-n2ccc3c(NC(=O)c4ccccc4)nccc32)cc1)Nc1cccc(C(F)(F)F)c1`, `COc1ccc(NC(=O)Nc2ccc(-c3ccc(OC)c(OC)c3)nc2C)cc1` is higher in growth: 63.4% for the first, 64.8% for the second.

Going from `COc1cc(C(=O)C[n+]2ccccc2)ccc1OC(C)=O` to `Cc1ccc[n+](CC(=O)c2cccc3ccccc23)c1`, the growth rises from 96.9% to 106%.

Compared with `CCOC(=O)c1[nH]c(-c2ccc(Cl)cc2)cc1-c1cccnc1`, `COc1ccc(-c2c(C#N)cnc(N)c2-c2nc3cc(C)c(C)cc3[nH]2)cc1` is higher in growth: 25.4% for the first, 38.4% for the second.

Compared with `COc1ccc(Cl)cc1NC(=O)c1cc2c([nH]1)-c1nc(N)sc1CCC2`, `COc1ccc(Cl)cc1NC(=O)c1cc2c([nH]1)-c1nc(NC(=O)C(C)(C)C)sc1CC2` is lower in growth: 107% for the first, 62.6% for the second.

Compared with `CC(CCC(=O)O)[C@H]1CCC2C3C(=O)C[C@@H]4CC(=O)CC[C@]4(C)C3CC(=O)[C@@]21C` (stereo not given in full), `COc1ccc(C(=O)NC(=O)Nc2ccc3c(c2)NC(=O)/C3=C\c2[nH]c(C)c(CCC(=O)O)c2C)c(F)c1` is lower in growth: 98.7% for the first, 38.5% for the second.

Compared with `CC(C)(C)OC(=O)N1CCN(CCn2cc(C(F)(F)F)c3c(Cl)ncnc32)CC1`, `c1ccc([Se]CCCN2CCN(CCC[Se]c3ccccc3)CC2)cc1` is higher in growth: 12% for the first, 101% for the second.

Going from `COc1cc(-c2nc3ccccc3s2)ccc1OCc1nc2n(n1)S(=O)(=O)c1ccccc1N2C` to `COc1ccccc1NC(=O)COc1ccc(/C=C2/Oc3cc4occc4c(OC)c3C2=O)cc1OC`, the growth rises from 92.4% to 111%.

Compared with `Cc1ccc2[nH]c3nc4cccnc4c(C)c3c2c1`, `CCN(CC)CCN1C(=O)c2c(c3c4ccccc4[nH]c3c3[nH]c4ccccc4c23)C1=O` is lower in growth: 91.6% for the first, 46.9% for the second.

Compared with `COc1ccc(/C=C2/C(=O)Nc3cc(Cl)c(-c4csc(N)n4)cc32)cc1`, `Nc1nc(-c2cc3c(cc2Cl)NC(=O)/C3=C/c2ccc(Cl)cc2)cs1` is lower in growth: 31.2% for the first, 30% for the second.

Compared with `COc1cccc(C2CC(c3cc(OC)c(OC)c(OC)c3)=NN2)c1` (stereo not given), `O=[N+]([O-])c1cccc(C(c2ccccc2)c2ccccc2)c1` is higher in growth: 51.7% for the first, 87.7% for the second.

Compared with `CC(NCCC(c1ccccc1)c1ccccc1)c1ccccc1` (stereo not given), `c1ccc2nc(Cn3cc[n+](Cc4ccc5ccccc5n4)c3)ccc2c1` is higher in growth: 36.7% for the first, 77.8% for the second.

For `CC(C)(C)OC(=O)N1CC(Cn2cc(C(F)(F)F)c3c(Cl)ncnc32)C1`, the growth was -37.6% (active).
For `O=C(Nc1ccc(Cl)c(Cl)c1)Nc1ccc(Cl)c([N+](=O)[O-])c1`, the growth was 9.66% (active).
In the case of `COC(=O)c1oc2c(C(=O)/C=C/c3ccc(OC)cc3)c(OCCN3CCOCC3)ccc2c1C`, the growth is reported as -96.8% (active).
In the case of `C=C1C(=O)O[C@H]2[C@H]1CC/C(COC(=O)OC/C1=C/CC[C@@]3(C)O[C@H]3[C@H]3OC(=O)[C@@H](CN(C)C)[C@@H]3CC1)=C\CC[C@@]1(C)O[C@@H]21`, the growth is reported as -56.5% (active).

Reference: PubChem BioAssay (NCI)
